PubChem BioAssay (NCI)
Compounds without any hit were thinned out: in the full panel of roughly 83,000, 20% have a hit.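 Treatment: one concentration, 48 hours, 96-well format. Scoring: percent growth, with anything below 10 considered active.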 The source made the active and inactive calls.

What was measured:
Assay in all cases: NCI-60 one-dose screen, 48 h (100 = growth as untreated, 0 = no growth, -100 = all killed)
Conditions in all cases: 10 µM unless noted
SR leukemia = test system: SR leukemia
RPMI-8226 leukemia = test system: RPMI-8226 leukemia
OVCAR-8 ovarian = test system: OVCAR-8 ovarian
OVCAR-5 ovarian = test system: OVCAR-5 ovarian
OVCAR-4 ovarian = test system: OVCAR-4 ovarian
SK-OV-3 ovarian = test system: SK-OV-3 ovarian
IGROV1 ovarian = test system: IGROV1 ovarian
OVCAR-3 ovarian = test system: OVCAR-3 ovarian
HS 578T breast = test system: HS 578T breast
T-47D breast = test system: T-47D breast
BT-549 breast = test system: BT-549 breast
MDA-MB-435 melanoma = test system: MDA-MB-435 melanoma
SW-620 colon = test system: SW-620 colon
MCF7 breast = test system: MCF7 breast
HCT-116 colon = test system: HCT-116 colon
HCC-2998 colon = test system: HCC-2998 colon
KM12 colon = test system: KM12 colon
NCI/ADR-RES ovarian = test system: NCI/ADR-RES ovarian

Measured: growth

Cn1nc(CC#N)c2c(=N)n(N)cnc21
inactive: SR leukemia 93.4% | RPMI-8226 leukemia 117% | OVCAR-8 ovarian 104% | OVCAR-5 ovarian 93.5% | OVCAR-4 ovarian 114% | SK-OV-3 ovarian 99.8% | IGROV1 ovarian 103% | OVCAR-3 ovarian 112% | HS 578T breast 114% | T-47D breast 105% | BT-549 breast 122% | MDA-MB-435 melanoma 107% | SW-620 colon 104% | MCF7 breast 100% | HCT-116 colon 119% | HCC-2998 colon 120% | KM12 colon 102%

Cn1ccnc1C(=O)/C=C/c1ccc(CC(=O)Nc2ccc(Cl)cc2)cc1
active: SR leukemia 6.73% | RPMI-8226 leukemia -7.76% | OVCAR-8 ovarian -27.7% | OVCAR-3 ovarian 4.49% | HS 578T breast 8.18% | T-47D breast 2.07% | SW-620 colon 7.1% | HCT-116 colon 7.88% | KM12 colon 9.56%
inactive: OVCAR-5 ovarian 22.9% | OVCAR-4 ovarian 36.9% | SK-OV-3 ovarian 58.7% | IGROV1 ovarian 13% | BT-549 breast 17.6% | MDA-MB-435 melanoma 17.6% | MCF7 breast 25.5% | HCC-2998 colon 30.3%

COc1cc2oc(-c3cccc(C(=O)Nc4ccc(Br)cc4)c3)cc(=O)c2c(OC)c1OC
active: RPMI-8226 leukemia 8.6%
inactive: SR leukemia 18.4% | OVCAR-8 ovarian 40.5% | OVCAR-5 ovarian 61% | OVCAR-4 ovarian 57.6% | SK-OV-3 ovarian 69.4% | IGROV1 ovarian 52.3% | OVCAR-3 ovarian 76% | NCI/ADR-RES ovarian 45.7% | T-47D breast 36% | BT-549 breast 45.8% | MDA-MB-435 melanoma 65.6% | SW-620 colon 94.6% | MCF7 breast 78.1% | HCT-116 colon 45.6% | HCC-2998 colon 81.9% | KM12 colon 46.6%

CN[C@@H](C)C(=O)N[C@H]1CCS[C@H]2CC(C)(C)[C@@H](C(=O)N[C@H]3c4ccccc4C[C@H]3OCC#CC#CCO[C@@H]3Cc4ccccc4[C@@H]3NC(=O)[C@H]3N4C(=O)[C@@H](NC(=O)[C@H](C)NC)CCS[C@H]4CC3(C)C)N2C1=O
inactive: SR leukemia 36.1% | RPMI-8226 leukemia 71.2% | OVCAR-8 ovarian 77.3% | OVCAR-5 ovarian 109% | IGROV1 ovarian 116% | OVCAR-3 ovarian 86.2% | NCI/ADR-RES ovarian 109% | T-47D breast 86.1% | MDA-MB-435 melanoma 54.8% | SW-620 colon 105% | MCF7 breast 64.7% | HCT-116 colon 99% | HCC-2998 colon 90.2%
active: OVCAR-4 ovarian -33.1% | SK-OV-3 ovarian -71.6% | BT-549 breast -15.4%

CCCCCCCCCCCCCCCC[N+]1(C)CCN(SN2CC[N+](C)(CCCCCCCCCCCCCCCC)CC2)CC1
active: IGROV1 ovarian -18.9%
inactive: SR leukemia 26.8% | RPMI-8226 leukemia 26.3% | OVCAR-8 ovarian 67.2% | OVCAR-5 ovarian 50% | OVCAR-4 ovarian 74.6% | SK-OV-3 ovarian 124% | OVCAR-3 ovarian 59.7% | HS 578T breast 88.2% | T-47D breast 102% | BT-549 breast 87.7% | MDA-MB-435 melanoma 95.7% | SW-620 colon 57.7% | MCF7 breast 76.9% | HCT-116 colon 31.6% | HCC-2998 colon 70% | KM12 colon 78.2%

O=S(=O)(NCCNc1nccc(-c2c(-c3cccc(F)c3)nc3sccn23)n1)c1ccccc1
inactive: SR leukemia 29.3% | RPMI-8226 leukemia 43.5% | OVCAR-8 ovarian 33.9% | OVCAR-5 ovarian 79.6% | OVCAR-4 ovarian 40% | SK-OV-3 ovarian 57.2% | OVCAR-3 ovarian 58.9% | HS 578T breast 55.5% | T-47D breast 18.8% | BT-549 breast 50.4% | MDA-MB-435 melanoma 17.4% | SW-620 colon 44.5% | MCF7 breast 21.7% | HCT-116 colon 22.7% | HCC-2998 colon 66.4% | KM12 colon 28.8%
active: IGROV1 ovarian 4.9%

Cc1ccc(-c2[nH][nH]c(=O)c2-c2nc3ccccc3s2)cc1
inactive: SR leukemia 97.9% | RPMI-8226 leukemia 96.9% | OVCAR-8 ovarian 105% | OVCAR-5 ovarian 94.4% | OVCAR-4 ovarian 105% | SK-OV-3 ovarian 104% | IGROV1 ovarian 106% | OVCAR-3 ovarian 111% | NCI/ADR-RES ovarian 98% | T-47D breast 103% | BT-549 breast 123% | MDA-MB-435 melanoma 100% | SW-620 colon 93.9% | MCF7 breast 97.1% | HCT-116 colon 100% | HCC-2998 colon 99.7% | KM12 colon 103%

CC(=O)c1ccc(NS(=O)(=O)c2cccc(C(=O)Nc3ccc(Br)cc3)c2)cc1
inactive: SR leukemia 87.8% [25 µM] | RPMI-8226 leukemia 22% [25 µM] | OVCAR-8 ovarian 67.3% [25 µM] | OVCAR-5 ovarian 89.2% [25 µM] | OVCAR-4 ovarian 63.6% [25 µM] | SK-OV-3 ovarian 66.5% [25 µM] | IGROV1 ovarian 73.7% [25 µM] | OVCAR-3 ovarian 70.9% [25 µM] | NCI/ADR-RES ovarian 48% [25 µM] | T-47D breast 30.6% [25 µM] | BT-549 breast 48.3% [25 µM] | MDA-MB-435 melanoma 53.4% [25 µM] | SW-620 colon 75.6% [25 µM] | MCF7 breast 60.8% [25 µM] | HCT-116 colon 48.4% [25 µM] | HCC-2998 colon 79.8% [25 µM] | KM12 colon 58.2% [25 µM]

N#CC1=C(N)Oc2c(cnn2-c2ccc([N+](=O)[O-])cc2[N+](=O)[O-])C1c1ccccc1 (stereo not drawn)
inactive: SR leukemia 98.2% | RPMI-8226 leukemia 92.5% | OVCAR-8 ovarian 101% | OVCAR-5 ovarian 99.1% | OVCAR-4 ovarian 109% | SK-OV-3 ovarian 112% | IGROV1 ovarian 100% | OVCAR-3 ovarian 112% | HS 578T breast 89% | T-47D breast 98% | BT-549 breast 107% | MDA-MB-435 melanoma 101% | SW-620 colon 96.2% | MCF7 breast 97% | HCT-116 colon 100% | HCC-2998 colon 101% | KM12 colon 101%

O=C1c2cccc3c(-c4ccc5c(c4)ncn5C4CCCCC4)ccc(c23)C(=O)N1CCO
inactive: SR leukemia 84.7% | RPMI-8226 leukemia 66.3% | OVCAR-8 ovarian 83.2% | OVCAR-5 ovarian 110% | OVCAR-4 ovarian 86% | SK-OV-3 ovarian 109% | IGROV1 ovarian 96.2% | OVCAR-3 ovarian 88.9% | NCI/ADR-RES ovarian 89.1% | T-47D breast 68% | BT-549 breast 95.2% | MDA-MB-435 melanoma 109% | SW-620 colon 104% | MCF7 breast 97.8% | HCT-116 colon 80% | HCC-2998 colon 93.2% | KM12 colon 86.7%

COc1ccc(C(=O)c2cc(C)c(OC)c(C)c2)c(OC)c1N(C(=O)CCl)C(=O)CCl
inactive: SR leukemia 21% | RPMI-8226 leukemia 17.7% | OVCAR-8 ovarian 10.3% | OVCAR-5 ovarian 29.2% | OVCAR-4 ovarian 44.9% | IGROV1 ovarian 13.8% | HS 578T breast 23% | T-47D breast 51.2% | SW-620 colon 20.3% | MCF7 breast 14% | HCC-2998 colon 13.5%
active: SK-OV-3 ovarian 2.36% | OVCAR-3 ovarian -6.63% | BT-549 breast 3.05% | MDA-MB-435 melanoma -46.8% | HCT-116 colon -0.69% | KM12 colon 6.61%

CCCCNC(=O)Oc1ccc(/C(=C(\C)c2ccccc2)c2ccc(OCCN3CCCCC3)cc2)cc1
inactive: RPMI-8226 leukemia 42.7% | OVCAR-8 ovarian 71.9% | OVCAR-5 ovarian 89.5% | OVCAR-4 ovarian 75.4% | SK-OV-3 ovarian 71.6% | IGROV1 ovarian 76.9% | OVCAR-3 ovarian 64.7% | NCI/ADR-RES ovarian 63.1% | T-47D breast 31.6% | BT-549 breast 62% | MDA-MB-435 melanoma 67.8% | SW-620 colon 60.8% | MCF7 breast 22.5% | HCT-116 colon 42.8% | HCC-2998 colon 79% | KM12 colon 52.1%
active: SR leukemia 0.363%

Cn1ccnc1C(=O)/C=C/c1ccc(CC(=O)NC2CCCCC2)cc1
inactive: SR leukemia 24.8% | RPMI-8226 leukemia 20.3% | OVCAR-8 ovarian 62.4% | OVCAR-5 ovarian 96.8% | OVCAR-4 ovarian 58.6% | SK-OV-3 ovarian 92.9% | IGROV1 ovarian 60.4% | OVCAR-3 ovarian 27.6% | HS 578T breast 86.1% | T-47D breast 47.9% | BT-549 breast 54.1% | MDA-MB-435 melanoma 54.1% | SW-620 colon 23.1% | MCF7 breast 44.3% | HCT-116 colon 21.5% | HCC-2998 colon 100% | KM12 colon 28.9%

CNC(=O)c1cccc(Cn2nc(C)c(NC(=O)c3ccc(COc4ccc(C(F)(F)F)cc4C)cc3)c2C)n1
inactive: SR leukemia 22% | RPMI-8226 leukemia 32.7% | OVCAR-8 ovarian 35.8% | OVCAR-5 ovarian 104% | OVCAR-4 ovarian 37.8% | SK-OV-3 ovarian 74% | IGROV1 ovarian 65.1% | OVCAR-3 ovarian 35.1% | HS 578T breast 87.7% | BT-549 breast 22.1% | MDA-MB-435 melanoma 43.2% | SW-620 colon 81.8% | MCF7 breast 21.7% | HCT-116 colon 24.4% | HCC-2998 colon 61.7% | KM12 colon 65.4%
active: T-47D breast 7.54%

Nc1nc(Nc2ccccc2SSc2ccccc2Nc2nc(N)nc(-c3ccc(C(F)(F)F)cc3)n2)nc(-c2ccc(C(F)(F)F)cc2)n1
active: SR leukemia -5.23%
inactive: RPMI-8226 leukemia 43.6% | OVCAR-8 ovarian 56% | OVCAR-5 ovarian 104% | OVCAR-4 ovarian 82% | SK-OV-3 ovarian 104% | IGROV1 ovarian 69.7% | OVCAR-3 ovarian 80.5% | HS 578T breast 78.7% | T-47D breast 41.7% | BT-549 breast 75.6% | MDA-MB-435 melanoma 74.9% | SW-620 colon 80.4% | MCF7 breast 52.2% | HCT-116 colon 51% | HCC-2998 colon 93.1% | KM12 colon 44.8%

CC(=O)O[C@H]1Cc2c([nH]c3ccccc23)[C@@H](c2ccc(Cl)cc2)N1C(=O)CCNC(C)(C)C
active: SR leukemia 3.79%
inactive: RPMI-8226 leukemia 44.2% | OVCAR-8 ovarian 83.4% | OVCAR-5 ovarian 59.6% | OVCAR-4 ovarian 64.6% | SK-OV-3 ovarian 90.5% | IGROV1 ovarian 24.6% | OVCAR-3 ovarian 70.8% | NCI/ADR-RES ovarian 91.8% | T-47D breast 74.3% | BT-549 breast 53.7% | MDA-MB-435 melanoma 70% | SW-620 colon 61.1% | MCF7 breast 34.3% | HCT-116 colon 20.8% | HCC-2998 colon 60.3% | KM12 colon 66.6%

CC1(C)CC(O)CCCCCCOc2c(CN)cccc2NC(=O)c2nc(cnc2N)-c2ccc(cc2)S1(=O)=O (stereo not drawn)
inactive: OVCAR-8 ovarian 23.5% | OVCAR-5 ovarian 68.4% | SK-OV-3 ovarian 44.9% | HS 578T breast 13.2% | T-47D breast 66.2% | BT-549 breast 28.2% | MDA-MB-435 melanoma 20% | HCC-2998 colon 28.6%
active: SR leukemia -16.8% | RPMI-8226 leukemia -41.5% | OVCAR-4 ovarian -22.1% | IGROV1 ovarian 9.31% | OVCAR-3 ovarian -5.21% | SW-620 colon -6.55% | MCF7 breast -16% | HCT-116 colon -63.6% | KM12 colon -10.7%
